The values that follow come from PubChem BioAssay (Tox21).

A short description of assay [1]: qHTS assay to identify small molecule agonists of the hypoxia (HIF-1) signaling pathway - cell viability counter screen (AID 1224844; calls by dose curve; also: nearly all actives have a fitted effect of over 50% in size). The method in brief: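 HRE-bla ME-180; 0.5% dFBS; cpd 17 h, 37C, 5% CO2; CellTiter-Glo lum., 30 min RT, post-FRET read, same wells.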
Assay [2] in a line: qHTS assay to identify small molecule agonists of H2AX (AID 1224845; active = well fitted activation curve with a large enough effect in the signal ratio in the repeat runs, not every such curve was filed as active; the % refers to the signal ratio). The method in brief:
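Wild-type CHO-K1 cells plated overnight, then exposed 3 hr at 37C to compounds at 15 concentrations (0.76% DMSO). Lysed, then HTRF anti-pH2AX(S139)-cryptate/anti-H2AX-d2 detection after 24 hr at room temperature; emissions 665 and 620 nm.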

Assay [3] in a line: qHTS assay to identify small molecule agonists of the hypoxia (HIF-1) signaling pathway (AID 1224846; active = well fitted activation curve with a large enough effect in the signal ratio in the repeat runs, not every such curve was filed as active; the % refers to the signal ratio). The method in brief: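 Reporter induction in HRE-bla ME-180 cells is taken as agonism: cells sit 5 hrs after plating, receive compounds or DMSO only, incubate 17 hrs at 37C under 5% CO2, and are loaded with CCF4-AM for beta-lactamase FRET measurement.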
Assay [4] is described as follows: qHTS assay to identify small molecule agonists of H2AX - cell viability counter screen (AID 1224847; calls by dose curve; also: top concentration of the series differs between compounds; nearly all actives have a fitted effect of over 30% in size). The method in brief:
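CHO-K1 cells plated overnight at 37C, then exposed 3 h at 37C to compounds at 15 concentrations (0.76% DMSO final). Viability by CellTiter-Glo luminescence after 30 min at room temperature.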

Assay [5] in a line: qHTS assay to identify small molecule antagonists of the estrogen related receptor (ERR) signaling pathway from Tox21 library (AID 1224848). Also: nearly all actives have a fitted effect of over 50% in size. The method in brief: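 Tox21 10K compounds in DMSO tested for ERR pathway antagonism in NTP's ERR cell line; 18 h, 37 C exposure; ONE-Glo luminescence.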
A short description of assay [6]: qHTS assay to identify small molecule agonists of the estrogen related receptor (ERR) signaling pathway from Tox21 library (AID 1224849; calls by dose curve; also: nearly all actives have a fitted effect of over 15% in size). To be noted: ERR reporter cell line, ONE-Glo luciferase, 18 h; at 92.4 µM (top of the series) unless noted. The method in brief: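 Tox21 compounds tested for ERR agonism in an NTP reporter cell line: 18 h treatment at 37 C, then ONE-Glo luminescence.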

The nature of assay [7]: qHTS RealTime-Glo MT Cell Viability Assay in HepG2 cells - 24 hour (AID 1224867). Also: nearly all actives have a fitted effect of over 50% in size. The method in brief: (§1)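 HepG2 suspension premixed with RealTime-Glo reagents is plated at 600 cells per well and left 5 h at 37 C/5% CO2. Compounds in DMSO then go in, and bioluminescence reflecting viable cell number is recorded over 40 h.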
The nature of assay [8]: qHTS RealTime-Glo MT Cell Viability Assay in HEK293 cells - 32 hour (AID 1224868). Also: nearly all actives have a fitted effect of over 50% in size. Also: potency is read from the fitted curve at half-maximal effect. The method in brief: (§2)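 Reads taken at 0, 8, 16, 24, 32 and 40 h from the same wells. HEK293 cells (600/well) carried RealTime-Glo reagents from seeding, with compound added after a 5 h settle at 37 C.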
Assay [9] can be described thus: A CellTox Green Cytotoxicity Assay to monitor cytotoxicity in HEK293 cells - 0 hour (AID 1224869). Also: nearly all actives have a fitted effect of over 50% in size. The method in brief:
(§3)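 Tox21 screen in HEK293: membrane-impermeant cyanine dye fluoresces on binding dead-cell DNA; compound pinned 5 h post-seeding, plates held at 37 C, signal read repeatedly through 40 h.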

Assay [10] can be described thus: qHTS RealTime-Glo MT Cell Viability Assay in HepG2 cells - 40 hour (AID 1224870). Also: nearly all actives have a fitted effect of over 50% in size. The method in brief: (§4)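 HepG2 cells mixed with RealTime-Glo MT reagents (NanoLuc plus cell-permeant prosubstrate) were seeded at 600 cells/well, incubated 5 h at 37 C/5% CO2, then pinned with compounds in DMSO; nonlytic luminescence tracked viability during 40 h treatment.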
Assay [11] is described as follows: A CellTox Green Cytotoxicity Assay to monitor cytotoxicity in HEK293 cells - 40 hour (AID 1224871). Also: nearly all actives have a fitted effect of over 45% in size. The method in brief:
as §3

The nature of assay [12]: qHTS RealTime-Glo MT Cell Viability Assay in HEK293 cells - 16 hour (AID 1224872). Also: nearly all actives have a fitted effect of over 50% in size. Also: potency is read from the fitted curve at half-maximal effect. The method in brief:
as §2

Assay [13] can be described thus: qHTS RealTime-Glo MT Cell Viability Assay in HEK293 cells - 40 hour (AID 1224874). Also: nearly all actives have a fitted effect of over 50% in size. To be noted: RealTime-Glo luminescence; max response: active compounds read low. The method in brief: (§5)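 HEK293 + NanoLuc + prosubstrate, 600 cells/well; 5 h, 37 C/5% CO2; compound 23 nL in DMSO by pintool; 37 C; luminescence read at 0, 8, 16, 24, 32 and 40 h time points.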
Assay [14] is described as follows: A CellTox Green Cytotoxicity Assay to monitor cytotoxicity in HEK293 cells - 24 hour (AID 1224875). Also: nearly all actives have a fitted effect of over 45% in size. The method in brief: as §3
The nature of assay [15]: A CellTox Green Cytotoxicity Assay to monitor cytotoxicity in HepG2 cells - 16 hour (AID 1224876). Also: nearly all actives have a fitted effect of over 45% in size. The method in brief: (§6)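 Measurements at 0, 8, 16, 24, 32 and 40 h of treatment captured CellTox Green fluorescence in HepG2 cells that had been co-plated with reagent and preincubated 5 h at 37 C/5% CO2.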
The nature of assay [16]: qHTS RealTime-Glo MT Cell Viability Assay in HepG2 cells - 32 hour (AID 1224877). Also: nearly all actives have a fitted effect of over 55% in size. The method in brief:
as §1

Assay [17] is described as follows: A CellTox Green Cytotoxicity Assay to monitor cytotoxicity in HepG2 cells - 24 hour (AID 1224878). Also: nearly all actives have a fitted effect of over 45% in size. The method in brief:
as §6

Assay [18] is described as follows: A CellTox Green Cytotoxicity Assay to monitor cytotoxicity in HepG2 cells - 40 hour (AID 1224879). Also: nearly all actives have a fitted effect of over 40% in size. The method in brief: as §6
Assay [19] is described as follows: qHTS RealTime-Glo MT Cell Viability Assay in HEK293 cells - 0 hour (AID 1224880). The method in brief:
as §5

The nature of assay [20]: qHTS RealTime-Glo MT Cell Viability Assay in HepG2 cells - 8 hour (AID 1224873). Also: nearly all actives have a fitted effect of over 55% in size. The method in brief:
as §4

A number with no mark means an inactive call. Records with an inconclusive call do not appear. The source made the active and inactive calls. Unless noted, calls follow the shape of the dose curve; as a rule, active = well fitted curve in the direction sought with a large enough effect in the repeat runs; inconclusive = weak or mixed curves; inactive = no such curve, though single readings can be large; an effect the other way counts as inactive or inconclusive.
% is scaled to controls: 0 for no effect and ±100 for the full control effect.

For the compound `N#Cc1ccccc1Cl`, the Potency result in assay [1], in [2], in assay [4], in assay [5], in assay [7] and in assay [8] was “inactive” in each case. Also, the Potency result in assay [9], in assay [10], in [11], in assay [12], in assay [14] and in assay [15] was “inactive” throughout. Besides, the Potency result in [16], in assay [17], in [18] and in assay [19] was “inactive” each time. Moreover, in assay [3], the compound was called inactive. For the same compound, the activity change, positive = activation in [6] was 1.91%. Besides, the max response in assay [13] was -1.15%.
In the case of `Nc1c(Oc2ccccc2)cc(O)c2c1C(=O)c1ccccc1C2=O`, the Potency entry in assay [1], in assay [2], in assay [4], in [7], in assay [10] and in [11] was “inactive” throughout. The Potency result in [20], in assay [14], in assay [16], in [17], in assay [18] and in assay [19] was “inactive” each time. Moreover, the call in assay [3] was inactive. Further, the Potency in assay [8] was 19 µM (active); in assay [12], 10.7 µM (active).
With `CC(O)C#N` (configuration not stated), the Potency entry in assay [1], in assay [2], in [4], in [7], in assay [8] and in [11] was “inactive” throughout. Also, the Potency result in [12], in assay [20], in assay [14], in assay [16], in assay [17] and in [18] was “inactive” each time. In assay [19], the Potency entry was “inactive”. Besides, the compound was classed as inactive in assay [3]. Besides, the max response in [13] is -0.282%.
Turning to `SCc1ccco1`, the Potency result in [1], in [2], in assay [4], in assay [7], in assay [8] and in assay [9] was “inactive” throughout. Besides, the Potency result in assay [10], in [11], in [12], in [14], in assay [15] and in assay [16] was “inactive” throughout. Moreover, the Potency entry in assay [17], in assay [18] and in [19] was “inactive” each time. The outcome in assay [3] was inactive.
Turning to `CCOC(=O)OC1=C(c2cc(C)ccc2C)C(=O)NC12CCC(OC)CC2` (configuration not stated), the Potency result in assay [1], in assay [2], in assay [4], in assay [7], in [8] and in assay [9] was “inactive” throughout. The Potency result in assay [10], in assay [11], in [12], in assay [20], in [14] and in [15] was “inactive” throughout. Moreover, the Potency result in assay [16], in [17], in assay [18] and in assay [19] was “inactive” each time. In addition, in assay [3], the compound was called inactive. Besides, the max response in assay [13] was -0.185%.
On to `NNC(=O)c1ccccc1`, for which the Potency entry in [1], in assay [2], in [4], in assay [7], in assay [8] and in assay [9] was “inactive” each time. In addition, the Potency entry in [10], in [11], in assay [12], in assay [20], in assay [14] and in [16] was “inactive” in each case. The Potency entry in assay [17], in assay [18] and in [19] was “inactive” each time. For the same compound, in assay [3], the compound was called inactive.
Take `CC(=O)Nc1ccc2c(c1)Cc1ccccc1-2`: the Potency entry in [1], in [2], in assay [4], in [7], in [8] and in assay [9] was “inactive” each time. For the same compound, the Potency entry in assay [10], in assay [11], in [12], in assay [20], in [14] and in assay [15] was “inactive” in each case. The Potency result in assay [16], in assay [17], in assay [18] and in assay [19] was “inactive” each time. Besides, in assay [3], the result was inactive. Moreover, in [13], the max response is -12.3%.
